Most compounds without a hit are left out; they make up all but 1.1% or so of the library.
TrxR1 substrate: qHTS Assay for Substrates of Mammalian Selenoprotein Thioredoxin Reductase 1 (TrxR1): qHTS. Thioredoxin reductase 1, cytoplasmic (Rattus norvegicus), O89049. purified TrxR1 substrate turnover, NADPH consumption readout. Potency, µM (doses to about 114 µM). actives 0.01% (n = 390,000); also: nearly all actives have a fitted effect of over 50% in size
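Rat TrxR1, dispensed at 90 nM, was prereduced with 400 uM NADPH (final) for 5 min at ~22 deg C, then incubated with compound 15 min before 400 uM selenite. A first-read NADPH fluorescence drop versus no-compound background flagged substrates.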
miR-21 reporter: qHTS Assay for Modulators of miRNAs and/orActivators of miR-21. 340,000 tested, under 10 active. Potency, µM (top dose mostly 38.3 µM), hits mostly activators. HeLa miR-21 FLuc reporter, luciferase, 48 h;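 also: miR-21 action dims this reporter so a rising signal means less miR-21 action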
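Using DMEM plus 10% FBS, HeLa miR-21-FLuc cells are incubated with test compounds (final up to about 40uM) for 48 hours; firefly luciferase signal is then imaged following reagent-mediated lysis.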
PINK1 modulator: A Quantitative High throughput Screen to Identify Chemical Modulators of PINK1 Expression; Potency, µM (highest dose often 76.6 µM), hits mostly activators; AID 624263, 2012; actives 0.2% (n = 410,000); PINK1 immunofluorescence, high-content cytometry, 24 h; active = well fitted activation curve with a large enough effect; inconclusive = small, poorly fitted or top-dose-only effect; cell line not stated here; also: nearly all actives have a fitted effect of over 65% in size
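PINK1 protein, normally rapidly degraded, was detected by immunofluorescence after 24 hour compound treatment of a stable cell line. Titration data (5 concentrations) came from laser-scanning cytometry, with CCCP-treated wells as controls.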
rTrxR1 inhibitor: qHTS Assay for Inhibitors of Mammalian Selenoprotein Thioredoxin Reductase 1 (TrxR1): qHTS; Thioredoxin reductase 1, cytoplasmic (Rattus norvegicus), O89049; recombinant rTrxR1, NADPH fluorescence consumption, selenite substrate; Potency, µM (titrated, usually from 114 µM), usual class: inhibitors; actives 1% (n = 390,000); also: nearly all actives have a fitted effect of over 65% in size
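Rat TrxR1 (90 nM in the dispensed reagent) was pre-reduced with 400 uM NADPH for 5 min at room temperature, then incubated with compound for 15 min. After 400 uM selenite was added, NADPH fluorescence (Ex 340/Em 450 nm) was followed for 8 min.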
GALK inhibitor: qHTS Assay for Inhibitors of Human Galactokinase (GALK); Purified GALK, Kinase-Glo residual ATP luminescence; P51570; Potency, µM (titrated, usually from 57.5 µM), actives largely listed as inhibitors; AID 1868, 2009; actives 0.007% (n = 270,000)
Target sequence (P51570 whole entry, looked up): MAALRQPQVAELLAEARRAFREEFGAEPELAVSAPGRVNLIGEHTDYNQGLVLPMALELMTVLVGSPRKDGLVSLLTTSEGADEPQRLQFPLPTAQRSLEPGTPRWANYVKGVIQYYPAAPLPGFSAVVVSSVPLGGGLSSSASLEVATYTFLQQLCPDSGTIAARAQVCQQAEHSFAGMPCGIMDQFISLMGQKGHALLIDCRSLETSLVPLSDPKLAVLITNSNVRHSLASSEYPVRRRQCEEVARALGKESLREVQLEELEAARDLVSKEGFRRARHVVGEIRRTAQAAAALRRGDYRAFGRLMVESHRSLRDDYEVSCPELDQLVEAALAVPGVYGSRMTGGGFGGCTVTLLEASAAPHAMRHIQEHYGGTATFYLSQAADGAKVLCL
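Human GALK (5 nM) with 35 uM ATP and 100 uM galactose in 20 mM HEPES pH 8.0, 5 mM MgCl2, 60 mM NaCl, 1 mM DTT, 0.01% BSA. After 1 h at room temperature, leftover ATP was read by Kinase-Glo Plus luminescence.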
A number is an active result; - = inactive; ? = inconclusive; . = no result given. Unless noted, calls follow the shape of the dose curve; as a rule, active = well fitted curve in the direction sought with a large enough effect; inconclusive = small, poorly fitted or top-dose-only effect, or another doubt; inactive = no such curve, though single readings can be large; an effect the other way counts as inactive or inconclusive.

SMILES	TrxR1 substrate	miR-21 reporter	PINK1 modulator	rTrxR1 inhibitor	GALK inhibitor
CN(C(=O)COC(=O)c1ccc(Br)c([N+](=O)[O-])c1)c1c(N)n(Cc2ccccc2)c(=O)[nH]c1=O	-	.	-	40µM	.
Cc1ccc2oc(=O)c3cnn(CC(=O)N4CCN(c5ccccc5F)CC4)c3c2c1	-	-	-	-	.
Cc1cccc(NC(=O)c2oc3ccc(S(=O)(=O)N(C)C4CCCCC4)cc3c2C)c1C	-	-	-	-	.
O=C1C=C(O)c2ccccc2C1=O	.	.	-	.	.
CN1CCN(C2=C(Cl)C(=O)N(c3cccc(Cl)c3)C2=O)CC1	-	-	-	?	-
O=C(Oc1ccc(N(C(=O)c2ccncc2)S(=O)(=O)c2cccs2)cc1)c1ccncc1	-	-	-	39.8µM	-
CCC(C)Sc1cccc(-c2nc3cc(C)ccn3c2NC2CCCCC2)c1 (stereo not drawn)	-	.	14.1µM	-	.
CC(C)(C)c1ccc(C(=O)Nc2ccc(NC(=O)c3ccc(Cl)c(Cl)c3)cc2)cc1	-	-	-	-	.
O=c1[nH]c2c(s1)C(c1ccco1)C1C3CCC(C3)C1S2 (stereo not drawn)	-	-	-	45µM	-
CCOC(=O)c1[nH]c2ccccc2c1NC(=O)c1ccccc1F	-	-	-	-	.
CN1C(=O)C(O)(CC(=O)/C=C/c2ccco2)c2cc(Br)ccc21 (stereo not drawn)	-	-	-	16µM	-
COc1cccc(-c2nc(CS(=O)(=O)CC(=O)NC3CCCC3)c(C)o2)c1	-	-	-	-	-
CCCCCCCN(C(=O)CCl)c1ccccc1C	-	-	-	79µM	-
N#CC(C#N)=Cc1ccc(NC(=O)c2ccc(Br)cc2)cc1	-	-	-	12.6µM	-
N#C/C(=C/c1ccc(-c2ccc(S(N)(=O)=O)cc2)o1)c1nc2ccccc2s1	-	-	-	89.1µM	-
Cc1cc(C)cc(NC(=O)c2ccc3c(c2)nnn3C2CCCC2)c1	-	-	-	-	.
CCCCCCSc1cccc(-c2nc3cc(C)ccn3c2NC2CCCCC2)c1	-	.	?	-	.
Cc1ccc(NC(=S)Nc2ccc(OC(F)F)c(Cl)c2)cc1F	-	-	15.8µM	-	-
CCN1CCc2c(sc(NC(=O)Nc3ccc(Cl)c(Cl)c3)c2C(N)=O)C1	-	-	14µM	-	-
COc1cccc(-c2nc(CS(=O)(=O)CC(=O)NC3CCCc4ccccc43)c(C)o2)c1 (stereo not drawn)	-	-	-	10µM	-
Cc1ccc(N2C(=O)[C@@H]3[C@H](C2=O)C2CCCN2[C@@H]3C(=O)c2ccccc2)cc1 (stereo partly drawn)	-	-	-	-	-
CN(C)c1ncc2nc(-c3cccs3)c(=O)n(-c3ccccc3)c2n1	.	.	40µM	.	.
Cc1ccc(Cn2c(CO)cnc2SCC(=O)Nc2ccc(C)c(Cl)c2)cc1	-	?	-	-	.
COc1ccccc1N(O)C1CC(=O)N(c2ccc(Br)cc2)C1=O (stereo not drawn)	-	-	-	45µM	-
O=C(Nc1ccc(C(=O)N2CCCCC2)cc1)c1ccc(Br)cc1	-	-	-	-	-
CCN(C(=O)C1CCN(S(=O)(=O)c2ccc3c(c2)CCCN3C(C)=O)CC1)c1cccc(C)c1	-	-	-	-	.
CCC(=O)Nc1cccc(NC(=S)NC(=O)c2ccc(C)cc2)c1	-	-	-	?	-
COc1cc(NC(=O)CC2C(=O)N(c3ccc(Cl)cc3)C(=O)N2Cc2cccs2)cc(OC)c1 (stereo not drawn)	-	-	-	-	.
C=C1CCN(C(CC(C)C)C(=O)NCc2ccc(Cl)c(Cl)c2)S(=O)(=O)c2ccccc21 (stereo not drawn)	-	.	.	-	.
Cc1ccc(/C=C2\SC(=S)N(C3CCS(=O)(=O)C3)C2=O)o1 (stereo not drawn)	-	-	-	15.8µM	-

Screens (PubChem)
